In PMC4552634, “A New Set of Chemical Starting Points with Plasmodium falciparum Transmission-Blocking Potential for Antimalarial Drug Discovery” (PLoS ONE, 2015):
Among all 13,000 compounds or so, about 3,200 (25%) showed an effect of 50% or more. Some of the results follow.

test system: P. falciparum stage V gametocytes; set-up: BacTiter-Glo ATP luminescence viability of purified stage V gametocytes in 384-well plates, per cent inhibition versus DMSO; settings: 48 h, 5 µM; inhibitor

SMILES | % Inhibition
CNC(=O)c1cnc(Nc2ccc3[nH]c(=O)[nH]c3c2)nc1Nc1cccc(OC(C)C)c1 [TCMDC-141390] | -16.36%
NC(=NCc1ccccc1Cl)NCCc1c[nH]c2ccccc12 [TCMDC-138012] | -46.58%
COc1ccc(-c2cnc(N)nc2N)cc1Cl [TCMDC-137297] | -3.357%
Cc1[nH]c2ccc(C#N)cc2c(=O)c1Br [TCMDC-135219] | 27.39%
O=C(Nc1nc(-c2ccccn2)cs1)c1ccc(Br)s1 [TCMDC-123868] | 65.77%
O=C(NC1CCN(CCC[C@]2(c3ccc(Cl)c(Cl)c3)CCCN(C(=O)c3ccccc3)C2)CC1)c1ccc(Cl)cc1 [TCMDC-141713] | -34.58%
Cc1cccc(OCCCCON2C(N)=NC(N)=NC2(C)C)c1C [TCMDC-131662] | 9.727%
CCCCNS(=O)(=O)c1ccc(NC(=O)c2cc([N+](=O)[O-])ccc2Cl)cc1 [TCMDC-124345] | 83.43%
CCCCCCP(=O)(COc1ccc(CCN(CC(O)COc2cccc3[nH]c(C(N)=O)cc23)CC(O)COc2cccc3[nH]c(C(N)=O)cc23)cc1)OCCCC (stereo not drawn) [TCMDC-139041] | 20.08%
CC(Nc1nc(Nc2ccc(F)cc2)nc(SCC(N)=O)n1)c1ccccc1 (stereo not drawn) [TCMDC-125832] | -31.65%
O=C(/C=C/c1ccc(Cl)c(Cl)c1)N1CCC2CC(N3CCC(c4c[nH]c5ccccc45)CC3)CCC2C1 (stereo not drawn) [TCMDC-139677] | -29.29%
CCOc1ccc(CCC(=O)O)cc1OCC [TCMDC-124302] | 4.043%
CO/C(=C\C=C\c1cc2cc(Cl)c(Cl)cc2[nH]1)C(=O)NCCCN1CCN(c2cccc(O)c2)CC1 [TCMDC-139248] | 6.724%
Nc1c2c(nc3ccc(NC(=O)CCCCCCc4ccccc4)cc13)CCCC2 [TCMDC-139056] | 74.85%
COc1cc2nc(NCCc3ccccc3)nc(NCc3nccs3)c2cc1OC [TCMDC-135436] | 24.41%
c1ccc(CN2CCc3cc4nccc(N5CCNCC5)c4cc32)cc1 [TCMDC-140118] | -20.01%
O=C(Nc1cccc(CN2CCN(C(=O)c3cccc(Cl)c3)CC2)c1)c1cccs1 [TCMDC-136326] | 0.1034%
CN(C)CCCNCc1ccc(-c2ccc(CNCCc3ccccc3)cc2)cc1 [TCMDC-141456] | 100.3%
COc1ccc(CNc2ccnc(-n3cnc4cc(C)c(C)cc43)n2)cc1Cl [TCMDC-135878] | 49.39%
COc1ccc2ncc(F)c([C@@H](O)CN3CCC(NCc4cc(C#N)c5c(c4)CCO5)CC3)c2n1 [TCMDC-136078] | 86.13%
CC(C)(C)c1ccc(OCCCON2C(N)=NC(N)=NC2(C)C)c(C(C)(C)C)c1 [TCMDC-131308] | 56.27%

SMILES | % Inhibition
CCN(CC)CCCCCNc1c2ccc(Cl)cc2nc2ccc(OC)cc12 [TCMDC-137514] | 94.78%
O=C(Nc1ccccc1)Nc1cccc(-c2nn3c(OCCN4CCCC4)cccc3c2-c2ccncc2)c1 [TCMDC-135539] | 44.29%
O=c1c2ccc(Sc3ccccn3)cc2n(-c2ccccc2)c2cc(Sc3ccccn3)ccc12 [TCMDC-137528] | 7.065%
Cn1ccnc1-c1nc2ccccn2c1NCC(=O)Nc1ccccc1N1CCCCC1 [TCMDC-133801] | -70.89%
COc1ccccc1/C=C/C(=O)N(C)C1CCN(CCCCCNC(=O)/C=C/c2ccc(Cl)c(Cl)c2)CC1 [TCMDC-139985] | 9.126%
COc1cc(F)c2nccc([C@@H](O)CN3CCC(NCc4cc5c(cc4F)OCCO5)CC3)c2c1 [TCMDC-141570] | 69.54%
COCCNCc1ncsc1-c1ccc2c(Nc3ccc(Oc4ccccc4)cc3)ccnc2c1 [TCMDC-138440] | 7.654%
CC(C)(C)c1ccc(C(=O)N2CCC3(CC2)C(=O)N(CC(=O)NCC2CCCO2)CN3c2ccccc2)cc1 (stereo not drawn) [TCMDC-125172] | -58.74%
CC(C)CC1c2[nH]c3ccccc3c2CCN1C(=O)CCc1ccccc1 (stereo not drawn) [TCMDC-123996] | -45.79%
C=C[C@]1(C)C[C@@H](OC(=O)c2n[nH]c3ccccc3c2=O)[C@]2(C)[C@H](C)CC[C@]3(CCC(=O)[C@H]32)[C@@H](C)[C@@H]1O [TCMDC-141325] | 0.6377%
O=C(Nc1ccc(F)c(C(F)(F)F)c1)NC1CCN(CCCCCNC(=O)C2CC2c2ccc(Cl)c(Cl)c2)CC1 (stereo not drawn) [TCMDC-136259] | 97.75%
COc1cccc(OC)c1C(=O)N1CCC2(CC1)C(=O)N(CC(=O)NC1CCCCC1)CN2c1ccccc1 [TCMDC-125168] | -28.41%
CCn1cc(CN2C(=O)C(c3ccccc3)(c3ccccc3)N=C2N)cn1 [TCMDC-136798] | 10.89%
Cc1[nH]c(-c2ccc(F)cc2)cc1C(=O)NC1CCN(Cc2ccccc2)CC1 [TCMDC-124396] | 76.63%
COc1ccc(-c2cc3nc4c(c(NCCCn5ccnc5)n3n2)CCCC4)cc1 [TCMDC-124389] | -21.29%
CC1CCCCN1CCCNC(=O)c1cccc(-c2cc3cc(Cl)c(Cl)cc3[nH]2)c1 (stereo not drawn) [TCMDC-141291] | -28.41%
NS(=O)(=O)c1ccc(CNC(=O)c2cnc3c(O)cccc3c2Nc2cccc(NC(=O)c3ccc(Cl)c(Cl)c3)c2)cc1.O=C(O)C(F)(F)F [TCMDC-139608] | 34.02%
CCCN(CCC)CCCN(CCCN(CCC)CCC)c1cc(C)nc(Nc2ccc(Cl)cc2)n1 [TCMDC-137773] | 63.95%
CC(NC(=O)c1ccc(O)c(-c2ccc(Cl)c(Cl)c2)c1)C(=O)NCCN1CCOCC1 (stereo not drawn) [TCMDC-140849] | 3.738%
Cc1cnc2cc3c(cc2c1N1CCN(C)CC1)NCC3 [TCMDC-140363] | -97.35%
O=C(NCCCCN1CCC(c2c[nH]c3ccccc23)CC1)c1ccc(-c2ccc(C(F)(F)F)cc2)cc1 [TCMDC-138631] | 87.17%
